High-throughput results: PubChem, several laboratories
Sampled rows, rich in hits. Any-hit rate of the full collection: about 3.1%.
SKKanGAS inh = blocks kanamycin growth of S. pyogenes SKKanGAS strain. AID 1662. BacTiter-Glo, 6 h. inhibition, % at 7.5 µM. 300,000 tested, 1.3% active;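 active means mean replicate score, as percent of positive control median, at least 50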;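 further: strain carries kanamycin resistance gene driven by streptokinase promoter and grows in 40 µg/ml kanamycin; loss of luminescence reflects streptokinase promoter inhibition or plain growth inhibition; 0% = median of DMSO wells and 100% = positive control at its reference dose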
Beta cell apopt = beta cell apoptosis inhibition. INS-1E cytokine-induced death, ATP luminescence, 48 h; percent of positive-control rescue, neutral wells zero. protection from apoptosis, % (test concentration not listed). 300,000 tested, 0.8% active;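 active means Every replicate reaches about 75%, or at least half do and their mean reaches it too, limit read from the data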;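 further: 0% = cytokine-treated negative control wells and 100% = positive control rescue; higher means more ATP so stronger rescue from cytokine killing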
CSC inhib = cancer stem cell inhibition; cancer stem cell-like cells viability, luminescence; inhibition, % at 7.5 µM; 300,000 tested, 1.1% active; AID 2717; in the data active means inhibition above about 75%; tested in HMLE shEcad cells
PP1 counter = counter-screen for PP5 inhibitors: inhibitors of human PP1-alpha. inhibition, % at 6.7 µM. purified PP1alpha, OMFP fluorescence. 320,000 tested, 0.9% active;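 active means inhibition above the mean inhibition of all tested compounds plus 3 SD, computed separately for each screening campaign, cut at about 15% in these data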
Target sequence (P62136 whole entry, looked up): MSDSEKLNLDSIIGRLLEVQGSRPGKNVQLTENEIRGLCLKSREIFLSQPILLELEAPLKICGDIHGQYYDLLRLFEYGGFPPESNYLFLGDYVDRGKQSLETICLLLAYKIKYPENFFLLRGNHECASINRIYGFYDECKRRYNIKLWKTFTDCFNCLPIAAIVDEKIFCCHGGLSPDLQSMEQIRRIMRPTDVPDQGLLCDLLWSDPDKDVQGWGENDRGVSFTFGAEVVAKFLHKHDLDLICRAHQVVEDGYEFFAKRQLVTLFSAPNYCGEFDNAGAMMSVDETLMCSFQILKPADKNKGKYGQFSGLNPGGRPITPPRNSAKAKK
PP5 primary = inhibitors of human protein phosphatase 5 (PP5). purified PP5c, OMFP substrate fluorescence. P53041. AID 1987. inhibition, % at 6.7 µM. 320,000 tested, 0.18% active;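 active means inhibition above the campaign's mean inhibition across all tested compounds plus 3 SD, cut at about 9.5% in these data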;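 further: 0% = DMSO only and 100% = 100 µM cantharidin control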
Starred values were filed as active, the others as inactive; ? = inconclusive; nt = not tested or not shown.

SMILES	SKKanGAS inh	Beta cell apopt	CSC inhib	PP1 counter	PP5 primary
O=S(=O)(c1ccc2nc(Nc3ccccc3)ccc2c1)N1CCCCC1	-3.7	103.1*	49.7	2.9	5.9
CCC(C)NC(=O)COC(=O)c1oc2ccccc2c1CSc1ccc(Cl)cc1 (stereo not given)	-4.6	0.7	-5.8	-7.8	-6.5
O=C(O)CN1C(=O)/C(=C\c2cc(Br)ccc2OCc2ccccc2Cl)SC1=S	94.6*	-0.3	96.5*	14.8	1.1
O=C(NNc1cc(Cl)cc(Cl)c1)c1cccs1	1.6	0.3	27.7	0.9	1.5
CCn1c(=NC(=O)c2ccc(S(=O)(=O)N3CCOCC3)cc2)sc2cccc(OC)c21	2.4	88.0*	32.7	-0.1	-1.5
COc1cc(NC(=O)c2ccnc(N)c2)cc(C(=O)Nc2cccc(C(F)(F)F)c2)c1	4.9	1.2	97.1*	12.9	1.7
O=C(O)C1C2C=CC(O2)C1C(=O)Nc1ccccc1C(F)(F)F (stereo not given)	3.8	-5.7	6.5	-3.1	0.5
Cc1nc(SCc2nc3ccc(Br)cc3[nH]2)c2oc3ccccc3c2n1	nt	7.2	nt	nt	nt
CC(Oc1ccc(Cl)cc1Cl)C(=O)NC(=S)N1CCc2ccccc21 (stereo not given)	104.4*	0.1	52.6	-0.1	-4.5
COc1ccc(-c2ccc([C@H]3[C@H]4C=CC[C@@H](C)[C@@H]4C(=O)N3Cc3ccccc3)c(F)c2)cc1	41.0	68.7	66.1	3.6	-1.5
Cc1cccc(C)c1Nc1c(-c2ccsc2)nc2ncccn12	-0.4	1.9	-23.7	-0.1	2.0
CCc1nn(CCCC(=O)NCc2ccccc2Br)c(=O)c2cc3occc3n12	59.5*	0.8	-6.8	-1.3	-1.6
COc1ccccc1C(=O)/C=C/c1ccc(N2CCCCC2)c([N+](=O)[O-])c1	-4.6	nt	nt	2.5	4.0
COc1ccc(OC)c(/C=C/C(=O)OCC(=O)c2c(N)n(C)c(=O)n(C)c2=O)c1	-3.9	-4.6	6.7	-1.9	0.8
O=C(Nc1ccc(Cl)cn1)C1CCN(c2ncnc3c2nc2n3CCCCC2)CC1	1.5	-3.2	6.8	-1.3	2.4
Cc1ccc(S(=O)(=O)Nc2nc3ccccc3nc2Nc2cccc(S(=O)(=O)N3CCCC3)c2)cc1	66.3*	30.6	114.4*	3.4	1.2
COc1ccc(NS(=O)(=O)c2cc(NC(=O)c3ccc(=O)[nH]c3)ccc2N2CCCC2)cc1	20.4	0.8	133.5*	2.4	3.7
COc1ccc2nc(Nc3nc(CSc4nc5ccccc5[nH]4)cc(=O)[nH]3)nc(C)c2c1	31.3	76.6*	66.5	5.8	1.5
O=C(NNC(=S)NC(=O)c1sc2ccccc2c1Cl)c1ccc(Cl)cc1	95.6*	-3.0	66.4	1.5	1.9
CCCCCC(=O)NNC(=S)NC(C)=O	8.7	-2.7	0.5	-3.0	3.7
Cc1ccc(S(=O)(=O)Nc2ccccc2-c2ccccc2)cc1	9.1	35.5	43.5	2.5	3.6
COc1cc(CNc2ccc(O)cc2)cc(Br)c1OCc1ccccc1	3.6	28.6	59.5	1.6	6.5
O=C(NCc1ccccc1)C(=O)Nc1nc(C23CC4CC(CC(C4)C2)C3)cs1	101.6*	34.9	30.4	-1.9	2.4
CCN1CCN(c2ccc(S(=O)(=O)N3CCOCC3)cc2NC(=O)CCC(C)C)CC1	-12.6	-8.6	-12.0	-5.1	1.0
CC1CCCN(CCCOc2ccc(Br)cc2Cl)C1 (stereo not given)	-2.8	8.1	193.7*	-2.6	2.2
SMILES	SKKanGAS inh	Beta cell apopt	CSC inhib	PP1 counter	PP5 primary
CC(=O)Nc1ccccc1C(=O)C(=O)Nc1cccc(C(=O)N2CC(C)CC(C)C2)c1 (stereo not given)	-3.6	-3.9	4.4	-3.9	-1.2
Oc1c(N=NC(=S)Nc2ccccc2F)c2ccccc2n1Cc1ccccc1	?	40.7	nt	9.7	1.1
CCn1cc(C(=O)N[C@H](C)c2ccccc2)c(=O)c2cc(F)c(N3CCN(C)CC3)cc21	-5.1	5.7	75.5*	7.4	4.8
CC(C)c1ccc(NC(=O)[C@H](Cc2c[nH]c3ccccc23)NC(=O)[C@@H]2Cc3ccccc3CN2)cc1	5.9	-2.2	-11.9	16.5*	5.0
CSc1ccccc1C(=O)Nc1cc(C)ccc1C	-1.4	-15.1	78.2*	-2.1	1.6
CC1(C)CC2CC(C)(CN2/C=N/c2sc3c(c2C#N)CC(C)(C)NC3(C)C)C1 (stereo not given)	-5.4	15.7	?	0.0	1.7
O=C(O)c1nnn(-c2ccc(F)cc2F)c1-c1ccccc1	7.5	-1.7	-5.4	-0.6	-1.6
O=C(NCCC1=CCCCC1)C1CCN(C(=O)c2ccc(Br)cc2)CC1	5.6	-11.8	-13.7	-0.7	2.1
CC1CCN(CC(=O)Nc2ccccc2Sc2ccccc2)CC1	2.1	-4.3	116.7*	0.0	2.9
CCCCc1ccc(NC(=S)NCCc2ccc(F)cc2)cc1	?	-3.6	56.5	0.6	2.0
COc1ccc(NS(=O)(=O)c2ccc(N3CCCCC3)c(N)c2)cc1	nt	102.4*	21.5	1.3	4.2
